Entries with a potency or affinity are not part of this list. Results filed as inconclusive are left out. Active and inactive are the calls of the source. Unless noted, the rule behind the calls is not given here.
Assays:
[1] = cytotoxicity in PAX8-dependent RMG-1 cells, dose response, cell-based, cherry-pick (AID 687029;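 active = signal drop whose fitted half-maximal concentration is at most twice the top valid dose, in every test run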;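 note: cells exposed to compound for 96 hours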)
[2] = cytotoxicity in IOSE-T80 ovarian epithelial cells, dose response, selectivity assay for PAX8 inhibitor project, cell-based, cherry-pick (AID 687032;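 active = fitted half-maximal concentration for viability loss no higher than twice the top valid dose, in every repeat run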;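 note: cells exposed to compound for 96 h before reading; 0% = neutral control wells and -100% = 2 µM mitoxantrone kill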)
[3] = inhibitors of CMV-promoter luciferase reporter, dose response, counter-screen for Pax8 inhibitor project, cell-based, HEK293, luminescence, dry powder (AID 743020;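 active = signal-lowering compounds whose fitted half-maximal concentration is at or below twice the top tested dose in every run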;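 note: HEK293 cells stably expressing the CMV luciferase reporter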)
[4] = non-specific cell cytotoxicity, dose response, cytotoxicity control for PAX8 inhibitor project, plate reader, dry powder samples (AID 743021)
[5] = NIH:OVCAR-3 ovarian cancer cell cytotoxicity, dose response, PAX8 inhibitor project, plate reader, dry powder samples (AID 743044); conditions: max activity: at 35 µM, hits give low values unless noted
[6] = IOSE-T80 ovarian epithelial cell cytotoxicity, dose response, cytotoxicity control for PAX8 inhibitor project, plate reader, dry powder samples (AID 743045);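 note: 0% = neutral control median and -100% = positive control median; more negative values mean more cell killing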
[7] = A2780 ovarian cancer cell cytotoxicity, dose response, cytotoxicity control, plate reader, dry powder samples (AID 743046);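 note: 0% = neutral control wells and -100% = cytotoxic reference compound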
[8] = cytotoxicity in OVCAR8 ovarian cancer cells, dose response, PAX8 project, cell-based, plate reader, dry powder samples (AID 743197)

Measured: max activity

COc1ccc(CN(C)C[C@H]2OCCCC[C@H](C)Oc3ccc(NC(=O)Nc4ccc(C(F)(F)F)cc4)cc3C(=O)N([C@@H](C)CO)C[C@@H]2C)cc1
inactive: [1] | [2] | [3] | [4] | [5] -11.3% | [6] | [7]

N#C[C@@H]1[C@@H](c2ccc(-c3cccc(F)c3)cc2)[C@H](CO)N1C(=O)NC1CCCC1
inactive: [1] | [2] | [3] | [4] | [5] 15.7% [at 0.26 µM, hits give low values] | [7] | [8]

O=C(C[C@H]1CC[C@H]2[C@@H](COC[C@@H](O)CN2Cc2ccc3c(c2)OCO3)O1)Nc1ccc(-c2ccccc2)cc1
inactive: [1] | [2] | [3] | [4] | [5] 60.4% [at 2.1 µM, hits give low values] | [6] | [7] | [8]

C[C@@H]1CN([C@@H](C)CO)C(=O)Cc2cc(NS(=O)(=O)c3ccc(Cl)cc3)ccc2O[C@H]1CN(C)Cc1ccc(Cl)c(Cl)c1
inactive: [1] | [2] | [3] | [4] | [5] 11% [at 16 µM, hits give low values] | [6] | [7] | [8]

COc1cccc(-c2ccc([C@H]3[C@@H](CO)N(C(=O)c4ccccn4)[C@H]3C#N)cc2)c1
inactive: [1] | [2] | [3] | [4] | [5] -40.2% | [6] | [7]

C[C@@H]1CCCCO[C@@H](CN(C)Cc2ccc(C(F)(F)F)cc2)[C@H](C)CN([C@H](C)CO)C(=O)c2cc(NS(=O)(=O)c3ccccc3)ccc2O1
inactive: [1] | [2] | [3] | [4] | [5] -29.5% | [6] | [7]

C[C@@H]1CCCCO[C@@H](CN(C)Cc2ccc(C(F)(F)F)cc2)[C@H](C)CN([C@H](C)CO)C(=O)c2cc(NC(=O)c3ccccc3)ccc2O1
inactive: [1] | [2] | [3] | [4] | [5] -25.3% | [6] | [8]

C[C@@H]1CN([C@@H](C)CO)C(=O)c2cc(NC(=O)Cc3ccccc3)ccc2O[C@@H](C)CCCCO[C@@H]1CN(C)Cc1ccc(C(F)(F)F)cc1
inactive: [1] | [2] | [3] | [4] | [5] -8.58% | [6] | [7]

COc1ccc(-c2ccc3c(c2)[C@@H]2[C@@H](CCN2C(=O)C2CCCCC2)[C@H](CO)N3C)cc1
inactive: [1] | [2] | [3] | [4] | [6]

O=C(C[C@@H]1CC[C@@H]2[C@H](COC[C@H](O)CN2Cc2ccc3c(c2)OCO3)O1)Nc1ccc(-c2ccccc2)cc1
inactive: [1] | [2] | [3] | [4] | [5] 25.3% [at 0.5 µM, hits give low values] | [6] | [7] | [8]

C[C@H](CO)N1C[C@H](C)[C@H](CN(C)Cc2ccc(Cl)c(Cl)c2)OCCCC[C@H](C)Oc2ccc(NC(=O)Nc3ccc(C(F)(F)F)cc3)cc2C1=O
inactive: [1] | [2] | [3] | [4] | [5] 27.7% [at 2.1 µM, hits give low values] | [6] | [7]

C[C@H]1CCCCO[C@H](CN(C)C(=O)NC2CCCCC2)[C@@H](C)CN([C@@H](C)CO)C(=O)c2cc(NC(=O)Nc3ccc(C(F)(F)F)cc3)ccc2O1
inactive: [1] | [2] | [3] | [4] | [5] -30.4% | [6] | [7]

C[C@@H]1CN([C@@H](C)CO)C(=O)Cc2cc(NC(=O)C3CCCCC3)ccc2O[C@H]1CN(C)Cc1ccc(Cl)c(Cl)c1
inactive: [1] | [2] | [3] | [4] | [5] -14.6% [at 8 µM, hits give low values] | [6] | [7] | [8]

C[C@@H]1CCCCO[C@@H](CN(C)C(=O)Nc2ccc(F)cc2)[C@H](C)CN([C@H](C)CO)C(=O)c2cc(NS(=O)(=O)c3ccc(Cl)cc3)ccc2O1
inactive: [1] | [2] | [3] | [4] | [5] 17.7% | [6] | [7]

Cc1cccc(S(=O)(=O)N2CC[C@@H]3[C@H](CO)N(C)c4ccc(C#Cc5ccc(F)cc5)cc4[C@@H]32)c1
inactive: [1] | [2] | [3] | [4] | [5] -16.3% [at 30 µM, hits give low values] | [6] | [7]

Cc1ccc(S(=O)(=O)Nc2ccc3c(c2)C(=O)N([C@H](C)CO)C[C@@H](C)[C@H](CN(C)S(=O)(=O)c2ccc(C)cc2)OCCCC[C@H](C)O3)cc1
inactive: [1] | [2] | [3] | [4] | [5] 32.9% [at 0.26 µM, hits give low values] | [6] | [8]

N#C[C@@H]1[C@@H](c2ccc(-c3ccccc3F)cc2)[C@@H](CO)N1C(=O)C1CCC1
inactive: [1] | [2] | [3] | [4] | [5] -15.9% | [6] | [7] | [8]

C[C@H](CO)N1C[C@H](C)[C@@H](CN(C)Cc2ccc(Cl)c(Cl)c2)Oc2ccc(NC(=O)Nc3ccc(C(F)(F)F)cc3)cc2CC1=O
inactive: [1] | [2] | [3] | [4] | [5] 17.7% [at 0.5 µM, hits give low values] | [6] | [7] | [8]

C[C@@H]1CCCCO[C@@H](CN(C)Cc2ccc(Cl)c(Cl)c2)[C@H](C)CN([C@H](C)CO)C(=O)c2cc(NS(=O)(=O)c3ccc(Cl)cc3)ccc2O1
inactive: [1] | [2] | [3] | [4] | [5] -24.1% | [6] | [7]

O=C(C[C@@H]1CC[C@@H]2[C@H](COC[C@@H](O)CN2C(=O)Nc2ccc(Cl)c(Cl)c2)O1)NCc1ccc(Cl)cc1
inactive: [1] | [2] | [3] | [4] | [6]

CN(C[C@H]1N[C@@H](CO)[C@@H]1c1ccc(-c2cccc(F)c2)cc1)S(C)(=O)=O
inactive: [1] | [2] | [3] | [4] | [5] 23.7% [at 8 µM, hits give low values] | [6] | [7]

C[C@H](CO)N1C[C@H](C)[C@H](CN(C)S(=O)(=O)c2ccc(F)cc2)OCCCC[C@H](C)Oc2ccc(NS(=O)(=O)c3ccc(Cl)cc3)cc2C1=O
inactive: [1] | [2] | [3] | [4] | [5] -16.9% [at 4.2 µM, hits give low values] | [6] | [8]

C[C@H]1CCCCO[C@H](CN(C)C(=O)Nc2ccc(C(F)(F)F)cc2)[C@@H](C)CN([C@@H](C)CO)C(=O)c2cc(NS(=O)(=O)c3ccccc3)ccc2O1
inactive: [1] | [2] | [3] | [4] | [5] -16.1% [at 8 µM, hits give low values] | [6] | [7]

Cc1cccc(S(=O)(=O)N2CC[C@@H]3[C@H]2c2cc(C4=CCCCC4)ccc2N[C@@H]3CO)c1
inactive: [1] | [2] | [3] | [4] | [5] 9.72% [at 4.2 µM, hits give low values] | [6]

C[C@H](O)C#Cc1cnc2c(c1)C(=O)N([C@H](C)CO)C[C@@H](C)[C@@H](CN(C)Cc1ccc(-c3ccccc3)cc1)O2
inactive: [1] | [2] | [3] | [4] | [5] 29.8% [at 2.1 µM, hits give low values] | [6] | [7] | [8]

C[C@@H]1CCCCO[C@H](CN(C)Cc2ccc(Cl)c(Cl)c2)[C@@H](C)CN([C@@H](C)CO)C(=O)c2cc(NC(=O)Nc3ccc(F)cc3)ccc2O1
inactive: [1] | [2] | [3] | [4] | [6]

Cc1ccc(S(=O)(=O)N2CC[C@@H]3[C@H](CO)N(C)c4ccc(-c5ccc(C#N)cc5)cc4[C@@H]32)cc1
inactive: [1] | [2] | [3] | [4] | [5] 67.4% [at 2.1 µM, hits give low values] | [6] | [7]

C[C@@H]1CN([C@@H](C)CO)C(=O)c2cc(NC(=O)Cc3ccccc3)ccc2O[C@@H](C)CCCCO[C@H]1CN(C)Cc1ccc(C(F)(F)F)cc1
inactive: [1] | [2] | [3] | [4] | [5] -16.1% | [6] | [7]

C[C@H]1CCCCO[C@H](CN(C)C(=O)Nc2cccc3ccccc23)[C@@H](C)CN([C@@H](C)CO)C(=O)c2cc(NS(=O)(=O)c3ccc(F)cc3)ccc2O1
inactive: [1] | [2] | [3] | [4] | [5] 28.1% [at 0.5 µM, hits give low values] | [6] | [7]

C[C@@H]1CN([C@H](C)CO)C(=O)c2cc(NC(=O)Nc3ccc(F)cc3)ccc2O[C@@H](C)CCCCO[C@H]1CN(C)C(=O)C1CCCCC1
inactive: [1] | [2] | [3] | [4] | [5] 11.9% [at 16 µM, hits give low values] | [6] | [8]

C[C@@H]1CCCCO[C@H](CN(C)S(=O)(=O)c2cccs2)[C@@H](C)CN([C@@H](C)CO)C(=O)c2cc(NC(=O)Nc3ccc(C(F)(F)F)cc3)ccc2O1
inactive: [1] | [2] | [3] | [4] | [5] -21.9% | [6] | [7] | [8]

Cc1ccccc1-c1ccc([C@@H]2[C@@H](CO)N3CCCCN(C(=O)NC4CCCC4)C[C@H]23)cc1
inactive: [1] | [2] | [3] | [4] | [5] -4.19% [at 16 µM, hits give low values] | [6] | [7] | [8]

From PubChem BioAssay
